# Source: PubChem
# This excerpt belongs to a sample that is enriched for hits.
# L3MBTL1 block = blocks human L3MBTL1; hit rate 0.66% among 230,000; AlphaScreen L3MBTL1–H3K9me1 peptide binding; Potency, µM (doses to about 57.1 µM), without a hit: at the top dose activity, negative = inhibition, actives largely listed as inhibitors; Q9Y468; note: nearly all actives have a fitted effect of over 60% in size
# Target sequence (Q9Y468 whole entry, looked up): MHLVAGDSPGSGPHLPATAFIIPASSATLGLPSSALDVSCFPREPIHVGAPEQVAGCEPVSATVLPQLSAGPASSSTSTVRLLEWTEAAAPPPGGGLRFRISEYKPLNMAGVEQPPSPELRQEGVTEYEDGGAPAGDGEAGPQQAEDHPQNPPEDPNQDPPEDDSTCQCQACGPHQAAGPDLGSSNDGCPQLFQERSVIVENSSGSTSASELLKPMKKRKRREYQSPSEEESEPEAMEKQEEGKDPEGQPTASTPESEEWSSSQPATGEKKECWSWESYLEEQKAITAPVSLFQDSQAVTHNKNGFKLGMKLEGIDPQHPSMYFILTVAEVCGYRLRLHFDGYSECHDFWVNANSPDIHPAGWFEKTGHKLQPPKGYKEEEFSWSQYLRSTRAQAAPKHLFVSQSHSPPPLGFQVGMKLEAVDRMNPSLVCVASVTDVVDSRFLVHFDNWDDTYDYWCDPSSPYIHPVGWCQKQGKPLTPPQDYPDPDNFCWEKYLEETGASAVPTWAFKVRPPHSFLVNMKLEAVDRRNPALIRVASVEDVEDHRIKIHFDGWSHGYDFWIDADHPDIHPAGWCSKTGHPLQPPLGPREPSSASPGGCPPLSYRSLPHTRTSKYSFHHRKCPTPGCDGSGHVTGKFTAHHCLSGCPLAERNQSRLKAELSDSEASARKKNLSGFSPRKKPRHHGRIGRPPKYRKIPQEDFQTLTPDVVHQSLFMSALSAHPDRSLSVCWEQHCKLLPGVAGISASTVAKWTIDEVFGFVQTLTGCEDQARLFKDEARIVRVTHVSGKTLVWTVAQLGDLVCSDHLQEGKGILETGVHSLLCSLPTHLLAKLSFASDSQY
#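 Read-out is AlphaScreen signal from streptavidin donor and nickel chelate acceptor beads (10 ug/mL final each) bridging L3MBTL1 (50 nM) and biotinylated K9-monomethylated H3(1-15) peptide (75 nM), after 30 min compound exposure at room temperature.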
# RECQ1 helicase = blocks DNA unwinding by human RECQ1; P46063; RECQ1 DNA unwinding, red fluorescence kinetic read; Potency, µM (highest dose often 57.3 µM), inactives show at the highest dose activity, negative = inhibition, usual class: inhibitors; hit rate 0.54% among 240,000;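 note: plate controls were vehicle for no effect and no enzyme for full effect; nearly all actives have a fitted effect of over 30% in size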
#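 RECQ1T1 50 nM; forked duplex (20 bp + 30-nt ss tails) 200 nM, ATP 2 mM final; pH 8.0, 2 mM MgCl2, 2.5 ug/ml poly(dI-dC); 15 min compound preincubation; discontinuous kinetic read over 2 h at RT.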
# APE1 inh = inhibitors of human APE1 endonuclease. P27695. recombinant APE1, TAMRA/BHQ-2 abasic DNA cleavage fluorescence. Potency, µM (titrated, usually from 65.8 µM), for the others: at the highest dose activity change, negative = inhibition, most hits filed as inhibitors. hit rate 0.35% among 350,000. AID 2517;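 note: plate controls were vehicle for no effect and reference inhibitor for full effect; nearly all actives have a fitted effect of over 55% in size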
#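 Kinetic fluorescence read (525 ex/598 em nm, three reads 60 s apart) of AP-site incision; signal = third minus first read. Enzyme 0.75 nM, dual-labelled THF duplex 50 nM, compound preincubation 15 min RT.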
# JMJD2E inh = JMJD2E (human) inhibition; hit rate 1.6% among 230,000; JMJD2E catalytic domain, FDH-coupled NADH fluorescence (FDH is formaldehyde dehydrogenase); Potency, µM (doses to about 57.1 µM), inactives show top-dose activity change, negative = inhibition, hits mostly inhibitors; B2RXH2; active = well fitted inhibition curve with a large enough effect, not every such curve was filed as active; inconclusive = small, poorly fitted or top-dose-only effect, or another doubt; inactive = no such curve, though single readings can be large or run the other way;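 note: 0% = wells with enzyme and -100% = buffer wells without enzyme; nearly all actives have a fitted effect of over 50% in size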
# BLM inh = Bloom syndrome helicase (human) inhibition; AID 2528; P54132; hit rate 0.2% among 350,000; recombinant BLM DNA unwinding, fluorescence dequenching; Potency, µM (highest dose often 56.1 µM), inactives show at the highest dose activity change, negative = inhibition, most hits filed as inhibitors;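 note: plate controls were vehicle for no effect and no enzyme for full effect; nearly all actives have a fitted effect of over 35% in size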
# GoLoco inh red = blocks human Gai1 binding to RGS12 GoLoco peptide, red readout. hit rate 0.44% among 230,000. P63096. Gai1:RGS12 GoLoco peptide FP, rhodamine, 10 min. AID 880. Potency, µM (highest dose often 61.6 µM), for the others: at the highest dose activity, negative = inhibition, actives largely listed as inhibitors; active = well fitted inhibition curve with a large enough effect, not every such curve was filed as active; inactive = no such curve, though single readings can be large or run the other way; note: nearly all actives have a fitted effect of over 30% in size
# Starred values were filed as active, the others as inactive; i = inactive; ? = inconclusive; nt = not tested or not shown; ! = not confirmed by another sample; [ ] = another dose, or the depositor's remark. Unless noted, calls come from the whole dose curve; as a rule, active = well fitted curve in the direction sought with a large enough effect; inconclusive = small, poorly fitted or top-dose-only effect, or another doubt; inactive = no such curve, though single readings can be large; an effect the other way counts as inactive or inconclusive. Unless noted, % is set by controls: 0 for no effect and ±100 for the full control effect; potency is the fitted concentration of half-maximal effect.
SMILES,L3MBTL1 block,RECQ1 helicase,APE1 inh,JMJD2E inh,BLM inh,GoLoco inh red
COc1ccc2ccccc2c1C(=O)/C=C\c1ccoc1,-22.5%,-14.1%,?,25.1µM*,?,8.0%
O=C(COc1ccc(/C=N/NC(=O)c2ccc(O)cc2)cc1)Nc1cccc([N+](=O)[O-])c1,20.6%,-10.8%,0.7%,4.7%,17.8µM*,24.7%
Cc1ccc2[nH]c(=O)c3cc(C(=O)NC4CCC(C)CC4)sc3c2c1 (stereo not drawn),nt,nt,nt,nt,-1.0%,nt
COc1ccc(NC(=O)CSc2nc(NS(=O)(=O)c3ccccc3)cc(=O)[nH]2)cc1,nt,14.1µM*,?,?,?,5.0%
Cc1ccc(NC(=S)c2nc3ccccc3[nH]2)c(C)c1,?,4.47µM*,11.5%,?,-0.3%,-7.7%
COC(=O)CCC(=O)OC1(C)C(=O)C=C2C=C(C3CC3)N(CCCCO)C=C2C1=O (stereo not drawn),nt,14.7%[11.5 µM],-4.6%[12.4 µM],20µM*!,-12.3%[12.4 µM],-8.4%[14.2 µM]
CO[C@]12CC(COC(=O)c3cncc(Br)c3)CN(C)[C@@H]1Cc1cn(C)c3cccc2c13 (stereo partly drawn),nt,-3.4%,-4.7%,-1.6%,-3.3%,4.8%
CCOC(=S)SSC(=S)OCC,nt,nt,nt,nt,2.3%,nt
CCN(CC)c1ccc(N=Cc2c(C)[nH]c3ccccc23)cc1,?,i,5.5%,0.794µM*,-3.3%,31.2%
C#CCOCCOCCOCCNc1nc(N2CCN(C(=O)[C@H](Cc3ccc(O)cc3)n3cc(CCO)nn3)CC2)nc(N2CCN(C(=O)[C@H](Cc3ccc(O)cc3)n3cc(CCO)nn3)CC2)n1,1.1%,31.6µM*,-9.2%,-4.1%,-15.9%,6.0%
NC(=O)C1CCN(c2nc(-c3ccc([N+](=O)[O-])cc3)cs2)CC1,nt,nt,38.3%,nt,nt,nt
COc1ccc(/C=C/C(=O)NC(=S)NNC(=O)c2cnccn2)cc1,nt,1.9%,-0.7%,7.94µM*,0.4%,-0.3%
Cc1cc2nc3c(=O)[nH]c(=O)nc-3n(CC(O)C(O)C(O)COP(=O)(O)O)c2cc1C (stereo not drawn),nt,-29.3%,nt,nt,3.8%,15.8µM*
CCOc1ccc(NC(=O)c2ccc(NC(=O)c3ccc(NC(N)=O)cc3)cc2)cc1,-24.2%,nt,13.4µM*,nt,nt,nt
COC(=O)C1(C)NCCc2c1[nH]c1ccccc21 (stereo not drawn),-0.1%,nt,13.3%,nt,nt,nt
O=C(O)c1cc(-c2ccc(/C=c3\sc4nc5ccc(Br)cc5n4c3=O)o2)ccc1Cl,28.2µM*,nt,2.67µM*,nt,-26.9%,nt
Cc1cc(NC(=O)CSCC(=O)N(c2ccc(F)cc2)C(C(=O)NC2CCCCC2)c2ccc(O)c(O)c2)no1 (stereo not drawn),-17.8%,-1.5%,-1.1%,8.2%,-8.3%,-19.3%
CCCCn1c(O)c(/C=C/C=C/C=Nc2ccccc2)sc1=S,-16.5%,31.6µM*,-4.6%,-10.4%,-25.1%,77.0%
CC(=O)Nc1ccc(S(=O)(=O)N2CCc3nc(COc4ccccc4)c4c(c3C2)CO[C@@H](C)C4)cc1,nt,i[11.5 µM],-2.8%[12.4 µM],3.5%[11.4 µM],-0.3%[12.4 µM],3.3%[14.2 µM]
S=C(Nc1ccccc1)Nc1nc2ccccc2n1CCOc1ccccc1,10µM*,-16.7%,-5.9%,-6.7%,-9.5%,16.9%
CN1CCN(C(=O)c2cccc(-c3cc(O)c4ncccc4c3)c2)CC1,31.6µM*,nt,16.9%,nt,nt,nt
CCCCn1c(NC(=O)c2ccccc2)nc2ccccc21,1.9%,-3.7%,-2.3%,?,-7.3%,-7.1%
S=c1[nH]c2ccc(Cl)cc2s1,-4.3%,7.3%,-5.8%,7.94µM*,-1.6%,-17.9%
CCC1(O)CC2CN(CCc3c([nH]c4ccccc34)[C@@](C(=O)OC)(c3cc4c(cc3OC)N(C)C3[C@]45CCN4CC=C[C@@](CC)([C@@H](OC(C)=O)[C@]3(O)C(=O)OC)[C@H]45)C2)C1 (stereo partly drawn),nt,14.1µM*,-1.4%,-20.0%,nt,10.2%
C#CCOCCOCCOCCNc1nc(N2CCN(C(=O)[C@H](CCCCN)n3cc([C@@H](N)C(C)CC)nn3)CC2)nc(N2CCN(C(=O)[C@H](CCCCN)n3cc([C@@H](N)CO)nn3)CC2)n1 (stereo partly drawn),?,7.0%,?,20µM*,34.8%,3.8%
SMILES,L3MBTL1 block,RECQ1 helicase,APE1 inh,JMJD2E inh,BLM inh,GoLoco inh red
CC1(OC(=O)CCc2ccccc2)C(=O)C=C2C=C(c3ccc(C#N)cc3)N(Cc3ccccc3)C=C2C1=O (stereo not drawn),nt,i[11.5 µM],?,15.8µM*,-2.0%[12.4 µM],-0.6%[14.2 µM]
CCOP(=O)(OCC)/C(=N/OC(=O)c1ccc(OC)cc1)C(N)=O,-0.1%,i,-9.2%,-0.2%,35.0%,4.47µM*
COc1ccc(CCN(C)CCc2ccc(OC)c(OC)c2)cc1OC,nt,-6.8%,12.4%,3.5%,-6.1%,-8.9%
O=S(=O)(c1ccc(S(=O)(=O)N2CCCC2)cc1)N1CCCCC1,nt,nt,10.6%,nt,-2.8%,nt
Nc1nc(NC(=O)C(Cl)(Cl)Cl)nn1-c1ccccc1,28.2µM*,0.7%,-1.4%,2.8%,1.5%,12.8%
COCCn1c(=O)[nH]c2cc(C(=O)N3CCN(c4ccccc4F)CC3)ccc2c1=O,nt,nt,13.4%,nt,0.7%,nt
CC1=NN(c2ccc(Br)cc2)C(=O)/C1=C/c1ccc(-c2ccccc2C(=O)O)o1,-15.8%,nt,30.4%,nt,-9.7%,nt
O=S(=O)(NCCc1csc(-c2ccc(F)cc2)n1)c1ccc(Cl)cc1,nt,nt,nt,nt,-15.3%,nt
CN(C)S(=O)(=O)c1cccc(-n2sc3ccccc3c2=O)c1,-0.4%,i,0.4%,3.55µM*,-0.8%,14.1µM*
Nc1ncnc2c1ncn2C[C@@H](O)C(=O)O,nt,nt,nt,nt,nt,-8.6%[14.2 µM]
CCC(=O)NC(c1cccs1)c1cc(Br)c2cccnc2c1O (stereo not drawn),20.5%,nt,22.7%,nt,nt,nt
COc1ccc(N(C(=O)CSCC(=O)Nc2cc(C)on2)C(C(=O)NC2CCCCC2)c2ccc(O)c(O)c2)cc1 (stereo not drawn),6.4%,-18.4%,0.9%,11.2µM*,-2.2%,-36.3%
Oc1ccc(/C=N/Nc2ccnc3cc(Cl)ccc23)cc1O,nt,-21.0%,?,?,28.2µM*,8.0%
CCCCC1OC23CCCCC2C(C#N)(C#N)C1(C#N)C(=N)O3 (stereo not drawn),-14.7%,-1.6%,-1.9%,6.5%,-19.4%,28.2µM*
O=C1C=C(Nc2ccc(O)cc2)CC(c2ccco2)C1 (stereo not drawn),?,6.1%,-1.4%,-1.4%,-1.8%,-16.7%
COc1ccc(NC(=O)CSc2ccc3c4c(cccc24)C(=O)c2ccccc2-3)cc1,7.9%,-5.0%,4.5%,-0.4%,-3.9%,19.3%
O=C(O)CNC(=O)c1ccccc1I,nt,-6.6%,0.2%,nt,-3.5%,-24.1%
COc1ccc(-c2nn(-c3ccccc3)cc2/C=C2/SC(=S)N(CCC(=O)O)C2=O)c(C)c1,-24.0%,nt,?,nt,?,nt
N#Cc1cc(Oc2cccc3cccnc23)c(-n2nnc3ccccc32)cc1C#N,14.1%,i,12.6%,31.6µM*,-0.1%,nt
Cc1noc(C)c1-c1ccc2ncnc(NCc3ccc(-c4ccccc4)cc3)c2c1,nt,i,?,nt,2.3%,nt
N#C/C(=C\c1ccc(O)c(O)c1)S(=O)(=O)c1ccccc1,?,-13.9%,-6.3%,25.1µM*,-8.3%,10.6%
Cc1cccc(C)c1NC(=O)CSCC(=O)c1ccc(O)c(O)c1,-3.3%,-4.2%,?,28.2µM*,2.1%,7.2%
O=C1NC(=S)S/C1=C\c1coc2ccccc2c1=O,1.6%,20µM*,6.2%,-19.8%,-2.7%,20.2%
Cc1cc(C)cc(Nc2cc(=O)n(C3CCCCC3)c(=O)[nH]2)c1,-1.3%,i,0.1%,-24.0%,-5.7%,-10.8%
COc1cc(-c2cc(=O)c3c(O)c(OC)c(OC)c(O)c3o2)ccc1O,?,12.6µM*,?,20µM*,-8.6%,0.4%
CCOc1ccc(-c2nonc2NC(=O)c2oc3ccc(Cl)cc3c2C)cc1,nt,nt,nt,nt,-2.6%,nt
